For assay [1], the target named is Leukocyte tyrosine kinase receptor (Homo sapiens) (UniProt P29376). Conditions: at 1 µM.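 Note: each value is the mean inhibition of LTK.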
Assay [2] has as its target Tyrosine-protein kinase Lyn (Homo sapiens) (UniProt P07948). Conditions: at 0.1 µM.
For assay [3] the target is unchanged. The settings on record: at 1 µM.
Assay [4] has the same target. The settings on record: at 0.1 µM. This is another data set of the same source.
Assay [5] has the same target. The settings on record: at 1 µM. The source holds these as a separate data set.
For assay [6], the target named is T1, Tyrosine-protein kinase Mer (Homo sapiens) (UniProt Q12866).
T1 sequence (whole entry): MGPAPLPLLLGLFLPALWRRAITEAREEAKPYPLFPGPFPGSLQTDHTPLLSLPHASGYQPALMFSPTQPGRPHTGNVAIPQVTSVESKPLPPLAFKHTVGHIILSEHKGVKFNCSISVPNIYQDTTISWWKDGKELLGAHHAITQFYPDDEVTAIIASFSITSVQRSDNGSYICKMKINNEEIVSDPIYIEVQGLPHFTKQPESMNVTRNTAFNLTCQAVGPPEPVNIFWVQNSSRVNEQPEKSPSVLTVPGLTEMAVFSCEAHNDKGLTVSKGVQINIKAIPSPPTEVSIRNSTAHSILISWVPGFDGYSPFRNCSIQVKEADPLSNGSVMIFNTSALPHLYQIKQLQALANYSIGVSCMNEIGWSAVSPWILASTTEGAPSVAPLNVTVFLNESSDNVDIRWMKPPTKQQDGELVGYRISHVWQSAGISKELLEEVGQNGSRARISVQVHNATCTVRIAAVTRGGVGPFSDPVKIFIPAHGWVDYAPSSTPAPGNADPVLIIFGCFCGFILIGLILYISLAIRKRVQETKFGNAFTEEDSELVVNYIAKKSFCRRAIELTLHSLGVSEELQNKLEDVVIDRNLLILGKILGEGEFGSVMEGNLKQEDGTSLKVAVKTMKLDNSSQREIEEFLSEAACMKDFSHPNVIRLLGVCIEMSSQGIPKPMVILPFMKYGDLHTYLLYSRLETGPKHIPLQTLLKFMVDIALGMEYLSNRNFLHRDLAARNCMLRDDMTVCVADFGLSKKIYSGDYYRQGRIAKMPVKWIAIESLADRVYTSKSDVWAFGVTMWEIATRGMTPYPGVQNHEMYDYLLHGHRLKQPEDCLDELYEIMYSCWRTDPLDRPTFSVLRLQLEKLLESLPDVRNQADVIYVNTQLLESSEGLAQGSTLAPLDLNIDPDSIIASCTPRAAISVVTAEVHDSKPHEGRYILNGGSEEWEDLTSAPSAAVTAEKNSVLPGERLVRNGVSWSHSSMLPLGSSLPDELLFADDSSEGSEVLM
The settings on record: at 0.1 µM.

The target in assay [7] is T1, Tyrosine-protein kinase Mer (Homo sapiens). Conditions: at 1 µM.
Assay [8] concerns the target Hepatocyte growth factor receptor (Homo sapiens) (UniProt P08581). The settings on record: at 0.1 µM.
For assay [9] the target is unchanged. The settings on record: at 1 µM.
For assay [10], the target named is T2, Muscle, skeletal receptor tyrosine-protein kinase (Homo sapiens) (UniProt O15146).
T2 sequence (whole entry): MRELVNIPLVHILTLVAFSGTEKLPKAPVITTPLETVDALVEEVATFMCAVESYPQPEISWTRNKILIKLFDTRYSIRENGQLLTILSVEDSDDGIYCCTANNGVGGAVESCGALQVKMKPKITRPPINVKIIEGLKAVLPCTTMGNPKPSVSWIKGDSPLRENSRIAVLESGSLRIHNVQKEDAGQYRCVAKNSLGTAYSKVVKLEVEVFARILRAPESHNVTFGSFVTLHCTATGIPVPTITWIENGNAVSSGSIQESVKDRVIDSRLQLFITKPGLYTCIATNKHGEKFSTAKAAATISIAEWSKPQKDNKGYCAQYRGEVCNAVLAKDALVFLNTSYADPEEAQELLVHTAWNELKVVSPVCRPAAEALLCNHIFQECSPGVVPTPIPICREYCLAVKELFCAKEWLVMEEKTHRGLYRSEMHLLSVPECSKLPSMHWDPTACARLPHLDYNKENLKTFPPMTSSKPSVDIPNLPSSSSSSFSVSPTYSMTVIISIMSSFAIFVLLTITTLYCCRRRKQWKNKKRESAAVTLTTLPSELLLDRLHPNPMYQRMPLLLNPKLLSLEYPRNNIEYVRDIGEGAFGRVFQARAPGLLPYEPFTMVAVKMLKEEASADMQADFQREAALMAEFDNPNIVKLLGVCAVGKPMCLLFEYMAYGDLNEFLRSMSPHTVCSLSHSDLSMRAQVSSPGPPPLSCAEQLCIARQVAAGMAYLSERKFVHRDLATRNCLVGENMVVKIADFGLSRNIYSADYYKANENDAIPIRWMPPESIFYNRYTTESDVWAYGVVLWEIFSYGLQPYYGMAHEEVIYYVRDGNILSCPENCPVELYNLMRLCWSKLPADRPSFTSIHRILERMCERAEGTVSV
The settings on record: at 0.1 µM.

Assay [11] concerns the target T2, Muscle, skeletal receptor tyrosine-protein kinase (Homo sapiens). Conditions: at 1 µM.
The target in assay [12] is Platelet-derived growth factor receptor alpha (Homo sapiens) (UniProt P16234). The settings on record: at 0.1 µM.
For assay [13] the target is unchanged. Conditions: at 1 µM.
Assay [14] deals with Platelet-derived growth factor receptor alpha (Homo sapiens), P16234 [D842V]. Conditions: at 0.1 µM.
For assay [15] the test system is unchanged. The settings on record: at 1 µM.
Assay [16] has as its system Platelet-derived growth factor receptor alpha (Homo sapiens), P16234 [T674I]. The settings on record: at 0.1 µM.
Assay [17] shares this test system. Conditions: at 1 µM.
Assay [18] concerns Platelet-derived growth factor receptor alpha (Homo sapiens), P16234 [V561D]. The settings on record: at 0.1 µM.
Assay [19] has the same test system. Conditions: at 1 µM.
The target in assay [20] is Platelet-derived growth factor receptor beta (Homo sapiens) (UniProt P09619). Conditions: at 0.1 µM.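 Note: reported value is the mean percent inhibition of the kinase.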
Platelet-derived growth factor receptor beta (Homo sapiens), sequence (P09619 whole entry): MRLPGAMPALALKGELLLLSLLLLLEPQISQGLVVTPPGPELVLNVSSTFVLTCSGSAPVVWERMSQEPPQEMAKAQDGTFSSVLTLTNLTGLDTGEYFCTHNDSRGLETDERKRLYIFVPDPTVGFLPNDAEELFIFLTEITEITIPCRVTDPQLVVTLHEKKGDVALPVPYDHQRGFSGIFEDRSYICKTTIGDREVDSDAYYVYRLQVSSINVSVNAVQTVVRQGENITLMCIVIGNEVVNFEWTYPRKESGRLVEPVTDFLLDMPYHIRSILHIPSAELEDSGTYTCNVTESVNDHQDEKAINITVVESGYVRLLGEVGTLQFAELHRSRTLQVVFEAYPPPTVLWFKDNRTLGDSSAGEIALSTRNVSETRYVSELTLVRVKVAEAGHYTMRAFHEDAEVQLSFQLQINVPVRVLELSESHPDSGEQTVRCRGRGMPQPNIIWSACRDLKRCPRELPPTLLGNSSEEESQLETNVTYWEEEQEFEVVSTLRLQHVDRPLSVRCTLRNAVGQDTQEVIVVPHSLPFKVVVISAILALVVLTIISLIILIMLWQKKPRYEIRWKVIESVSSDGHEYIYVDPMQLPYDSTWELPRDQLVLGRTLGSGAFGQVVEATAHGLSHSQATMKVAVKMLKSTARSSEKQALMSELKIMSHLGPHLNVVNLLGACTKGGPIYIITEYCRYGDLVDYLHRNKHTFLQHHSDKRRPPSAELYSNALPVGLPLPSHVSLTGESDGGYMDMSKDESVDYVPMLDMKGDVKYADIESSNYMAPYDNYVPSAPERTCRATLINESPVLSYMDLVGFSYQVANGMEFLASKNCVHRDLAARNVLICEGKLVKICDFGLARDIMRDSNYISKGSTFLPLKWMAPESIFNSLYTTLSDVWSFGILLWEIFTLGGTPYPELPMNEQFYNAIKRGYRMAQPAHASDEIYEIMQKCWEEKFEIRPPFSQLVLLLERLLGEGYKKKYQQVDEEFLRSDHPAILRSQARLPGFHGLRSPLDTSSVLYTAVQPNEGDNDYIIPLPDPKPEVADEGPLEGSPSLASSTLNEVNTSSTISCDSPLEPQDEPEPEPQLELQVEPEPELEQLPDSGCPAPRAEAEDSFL

Leukocyte tyrosine kinase receptor (Homo sapiens), sequence (P29376 whole entry): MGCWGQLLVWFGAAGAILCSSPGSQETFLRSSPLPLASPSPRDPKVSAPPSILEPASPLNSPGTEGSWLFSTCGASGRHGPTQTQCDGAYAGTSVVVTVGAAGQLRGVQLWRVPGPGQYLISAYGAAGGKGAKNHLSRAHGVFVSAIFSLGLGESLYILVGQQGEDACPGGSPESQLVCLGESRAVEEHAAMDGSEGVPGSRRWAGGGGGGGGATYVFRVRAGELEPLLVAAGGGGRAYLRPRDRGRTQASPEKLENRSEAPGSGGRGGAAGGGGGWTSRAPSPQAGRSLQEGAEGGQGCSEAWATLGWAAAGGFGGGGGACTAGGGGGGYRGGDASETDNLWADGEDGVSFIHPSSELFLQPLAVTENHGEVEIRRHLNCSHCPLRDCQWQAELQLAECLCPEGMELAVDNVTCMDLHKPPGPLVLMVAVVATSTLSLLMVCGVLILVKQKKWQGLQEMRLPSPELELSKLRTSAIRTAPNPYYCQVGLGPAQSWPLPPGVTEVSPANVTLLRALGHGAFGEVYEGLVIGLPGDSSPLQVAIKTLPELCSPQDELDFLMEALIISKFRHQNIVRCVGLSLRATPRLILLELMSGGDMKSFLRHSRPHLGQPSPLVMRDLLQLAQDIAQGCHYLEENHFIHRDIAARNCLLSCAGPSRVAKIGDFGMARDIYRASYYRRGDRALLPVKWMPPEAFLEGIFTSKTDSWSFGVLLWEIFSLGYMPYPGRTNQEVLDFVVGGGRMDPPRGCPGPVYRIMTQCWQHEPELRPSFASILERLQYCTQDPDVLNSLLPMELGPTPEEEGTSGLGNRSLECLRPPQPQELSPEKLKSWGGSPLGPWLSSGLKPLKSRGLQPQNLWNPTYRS
Platelet-derived growth factor receptor alpha (Homo sapiens), P16234 [T674I], sequence (P16234 whole entry T674I): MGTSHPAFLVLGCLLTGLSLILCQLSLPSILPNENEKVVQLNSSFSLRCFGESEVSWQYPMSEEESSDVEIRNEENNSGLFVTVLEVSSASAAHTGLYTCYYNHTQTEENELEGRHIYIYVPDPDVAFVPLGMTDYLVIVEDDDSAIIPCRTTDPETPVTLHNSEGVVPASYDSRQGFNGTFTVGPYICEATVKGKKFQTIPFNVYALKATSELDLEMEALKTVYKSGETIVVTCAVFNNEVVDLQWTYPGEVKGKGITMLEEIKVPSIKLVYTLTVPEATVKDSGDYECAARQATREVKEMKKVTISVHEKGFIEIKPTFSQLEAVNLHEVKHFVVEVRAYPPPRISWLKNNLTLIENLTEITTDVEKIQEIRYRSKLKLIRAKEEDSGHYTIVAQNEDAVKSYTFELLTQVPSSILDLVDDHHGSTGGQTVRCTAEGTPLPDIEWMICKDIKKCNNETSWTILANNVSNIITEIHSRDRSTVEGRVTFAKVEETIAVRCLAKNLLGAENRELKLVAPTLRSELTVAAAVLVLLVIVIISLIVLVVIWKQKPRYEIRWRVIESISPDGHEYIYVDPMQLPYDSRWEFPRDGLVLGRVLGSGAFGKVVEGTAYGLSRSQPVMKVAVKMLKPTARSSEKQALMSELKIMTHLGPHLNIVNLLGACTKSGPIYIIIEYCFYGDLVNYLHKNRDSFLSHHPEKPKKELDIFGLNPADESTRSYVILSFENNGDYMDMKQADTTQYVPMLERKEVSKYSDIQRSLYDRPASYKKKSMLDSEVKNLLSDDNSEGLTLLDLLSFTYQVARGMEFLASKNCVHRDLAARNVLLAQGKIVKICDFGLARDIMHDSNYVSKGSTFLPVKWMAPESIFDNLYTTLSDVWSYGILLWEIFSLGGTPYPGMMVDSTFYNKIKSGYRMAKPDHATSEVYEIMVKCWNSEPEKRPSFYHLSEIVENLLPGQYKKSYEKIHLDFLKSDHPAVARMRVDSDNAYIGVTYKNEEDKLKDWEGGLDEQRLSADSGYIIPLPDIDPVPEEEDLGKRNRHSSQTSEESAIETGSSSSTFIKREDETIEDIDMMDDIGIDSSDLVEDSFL
Hepatocyte growth factor receptor (Homo sapiens), sequence (P08581 whole entry): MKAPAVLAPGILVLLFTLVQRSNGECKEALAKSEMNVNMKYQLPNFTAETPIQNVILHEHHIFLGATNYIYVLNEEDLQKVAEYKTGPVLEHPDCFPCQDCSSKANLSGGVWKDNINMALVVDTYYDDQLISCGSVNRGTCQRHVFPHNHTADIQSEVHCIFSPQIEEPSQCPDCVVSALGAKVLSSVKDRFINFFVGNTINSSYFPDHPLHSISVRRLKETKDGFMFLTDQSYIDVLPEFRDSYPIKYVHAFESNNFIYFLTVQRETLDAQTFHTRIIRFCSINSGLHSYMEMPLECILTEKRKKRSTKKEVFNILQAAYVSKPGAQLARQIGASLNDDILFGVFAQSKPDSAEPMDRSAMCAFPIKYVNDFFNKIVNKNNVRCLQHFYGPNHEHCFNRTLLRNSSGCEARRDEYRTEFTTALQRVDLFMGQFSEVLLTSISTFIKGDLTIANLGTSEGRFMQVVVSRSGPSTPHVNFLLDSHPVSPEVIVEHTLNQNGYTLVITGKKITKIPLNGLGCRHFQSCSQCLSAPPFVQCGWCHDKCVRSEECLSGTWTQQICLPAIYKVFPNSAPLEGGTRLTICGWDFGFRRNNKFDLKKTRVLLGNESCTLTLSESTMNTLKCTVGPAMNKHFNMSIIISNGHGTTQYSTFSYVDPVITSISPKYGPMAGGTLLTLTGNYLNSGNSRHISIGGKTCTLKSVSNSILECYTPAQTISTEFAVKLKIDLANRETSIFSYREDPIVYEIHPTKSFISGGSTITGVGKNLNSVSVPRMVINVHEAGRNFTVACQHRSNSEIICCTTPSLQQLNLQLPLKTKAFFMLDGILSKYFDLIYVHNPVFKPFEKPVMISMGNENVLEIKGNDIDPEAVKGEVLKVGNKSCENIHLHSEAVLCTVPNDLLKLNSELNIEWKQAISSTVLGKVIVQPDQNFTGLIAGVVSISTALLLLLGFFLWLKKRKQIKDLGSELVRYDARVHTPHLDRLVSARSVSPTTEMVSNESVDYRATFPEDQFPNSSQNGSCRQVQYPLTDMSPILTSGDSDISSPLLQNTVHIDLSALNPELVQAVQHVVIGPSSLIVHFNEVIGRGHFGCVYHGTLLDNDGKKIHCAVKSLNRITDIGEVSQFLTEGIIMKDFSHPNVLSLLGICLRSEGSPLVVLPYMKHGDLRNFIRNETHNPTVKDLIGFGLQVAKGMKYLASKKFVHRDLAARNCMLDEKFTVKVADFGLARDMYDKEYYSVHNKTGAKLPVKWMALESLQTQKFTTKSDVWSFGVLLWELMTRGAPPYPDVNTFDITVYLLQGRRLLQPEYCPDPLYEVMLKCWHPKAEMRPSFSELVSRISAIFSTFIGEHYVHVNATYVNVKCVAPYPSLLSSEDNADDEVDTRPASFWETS
Tyrosine-protein kinase Lyn (Homo sapiens), sequence (P07948 2-512 limits assumed): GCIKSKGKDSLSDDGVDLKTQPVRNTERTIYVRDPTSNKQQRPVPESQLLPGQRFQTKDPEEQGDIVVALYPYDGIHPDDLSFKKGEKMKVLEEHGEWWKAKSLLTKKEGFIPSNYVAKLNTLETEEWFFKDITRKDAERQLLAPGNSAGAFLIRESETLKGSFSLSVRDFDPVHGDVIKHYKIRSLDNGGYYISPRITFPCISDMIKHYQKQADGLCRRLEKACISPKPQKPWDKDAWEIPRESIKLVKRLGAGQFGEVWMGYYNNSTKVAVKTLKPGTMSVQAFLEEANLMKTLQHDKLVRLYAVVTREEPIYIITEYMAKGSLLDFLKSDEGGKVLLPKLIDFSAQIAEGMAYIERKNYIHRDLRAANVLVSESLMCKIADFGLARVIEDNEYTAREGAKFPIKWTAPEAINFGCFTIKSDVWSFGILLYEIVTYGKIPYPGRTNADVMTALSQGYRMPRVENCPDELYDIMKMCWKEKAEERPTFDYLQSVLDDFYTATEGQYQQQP

For the compound `COc1cc2ncnc(Nc3ccc(C)c(O)c3)c2cc1OC`, the inhibition (in general, the change of the read-out against control, counted positive when it falls) was 24.8% in assay [1]; 39.7% in [2]; 83.9% in assay [3]; 32.6% in assay [4]; 80.8% in assay [5]; 2.64% in assay [6]. Also, the inhibition turned out to be 4.97% in [7]; 1.61% in [8]; 9.16% in assay [9]; 0.51% in [10]; 7.42% in assay [11]; 85.7% in [12]. In addition, the inhibition in assay [13] was 93.9%; in assay [14], 94.2%; in [15], 98%; in assay [16] it was 6.7%; in assay [17], 16.9%; in assay [18], 89.4%. The figures for the inhibition in assay [19] and in assay [20] were 97.8% and 33.2%, respectively.
As to `NS(=O)(=O)c1cccc(Nc2cc(-c3ccc(F)cc3)n[nH]2)c1`, the inhibition in assay [1] is 4.08%; in assay [2] it was 5.86%; in [3], 10.7%; in assay [4] it was 3.31%; in [5], 8.61%; in assay [6] it was 1.94%. Further, the inhibition was found to be 2.95% in [7]; 9.61% in [8]; 4.41% in assay [9]; 3.78% in assay [10]; 13.7% in [11]; 12.7% in assay [12]. The inhibition in assay [13] came out at 36.1%; in assay [14], 3.21%; in [15], 16.6%; in assay [16], 9.3%; in assay [17], 43%; in assay [18] it was 29.1%. For the same compound, the inhibition in assay [19] was determined as 50.8%; in assay [20], 12.7%.
Turning to `CC(C)c1ccc2c(c1)NC(=O)/C2=N/Nc1ccc(S(N)(=O)=O)cc1`, the inhibition in [1] came to 0.89%; in assay [2] it was 3.02%; in assay [3], 12.2%; in assay [4], 2.61%; in assay [5], 10.5%; in assay [6] it was 0.63%. Besides, the inhibition in assay [7] was 1.96%; in assay [8], 0.7%; in assay [9], 1.76%; in assay [10], -0.51%; in assay [11] it was 3.81%; in assay [12], 6.3%. For the same compound, the inhibition worked out at 34.2% in [13]; 1.62% in assay [14]; 17.2% in assay [15]; 6.18% in assay [16]; 48.9% in assay [17]; 21.5% in assay [18]. For the same compound, the figures for the inhibition in [19] and in assay [20] were 52.3% and 4.34%, respectively.
As to `NS(=O)(=O)c1ccc(N/N=C2\C(=O)Nc3ccc(Cl)cc32)cc1`, the inhibition worked out at 4.81% in [1]; 4.69% in assay [2]; 8.22% in assay [3]; 1.56% in [4]; 6.78% in [5]; 1.61% in assay [6]. For the same compound, the inhibition in assay [7] was 1.21%; in assay [8], 7.96%; in [9] it was 7.49%; in assay [10] it was 4.35%; in assay [11] it was 12.6%; in assay [12], 13.1%. In addition, the inhibition in assay [13] is 40.6%; in [14], 4.17%; in assay [15], 13.1%; in [16], 11.4%; in assay [17], 62.9%; in assay [18], 17.2%. The inhibition worked out at 47% in assay [19] and 11.1% in assay [20].
For `NS(=O)(=O)c1cccc(-c2cc3ccncc3cc2OCc2ccccc2)c1`, the inhibition in assay [1] was 1.46%; in assay [2], 5.16%; in assay [3], 6.45%; in assay [4] it was 2.95%; in [5], 3.74%; in [6], 4.79%. Also, the inhibition in [7] was 8.95%; in [8], 3.75%; in assay [9], 4.68%; in assay [10], 0.26%; in assay [11] it was 4.58%; in [12], 13.6%. Moreover, the inhibition was 17.2% in assay [13]; 2.28% in assay [14]; 4.36% in assay [15]; 14.8% in assay [16]; 6.72% in [17]; 2.61% in [18]. For the same compound, the inhibition was 9.52% in assay [19] and 7.66% in assay [20].
As to `FC(F)(F)c1ccc(-c2nn3ncccc3c2-c2ccnc(Nc3ccc4c(c3)OCCO4)n2)cc1`, the inhibition in [1] was 3.42%; in assay [2], 6.84%; in [3], 37.1%; in assay [4], 4.96%; in [5] it was 30.8%; in assay [6], 7.37%. Moreover, the inhibition in assay [7] was determined as 8.55%; in assay [8], 5.94%; in [9], 12.1%; in assay [10], 7.57%; in assay [11], 15%; in [12], 9.5%. For the same compound, the inhibition in assay [13] is 19.5%; in assay [14], 1.06%; in assay [15], 5.73%; in assay [17], 5.8%; in assay [18], 6.7%; in [19], 11.7%. In addition, in assay [20], the inhibition came to 9.78%.
Regarding `Cc1ccc(C(=O)NC2CC2)cc1-c1ccc2[nH]ncc2c1`, the inhibition in assay [1] is -2.27%; in assay [2] it was -2.45%; in [3], -0.16%; in assay [4], -2.22%; in [5], -0.48%; in [6], -1.71%. The inhibition in assay [7] is 1.57%; in assay [8] it was -0.6%; in [9] it was -1.74%; in assay [10], 0.78%; in assay [11], 2.51%; in [12], 2.1%. Moreover, the inhibition is 13.4% in [13]; 1.95% in assay [14]; 4.58% in assay [15]; 1.44% in [16]; 2.76% in [17]; 3.49% in assay [18]. Further, the inhibition was found to be 13.8% in assay [19] and 1.82% in [20].
